Measured values taken from PubChem BioAssay (NCATS).
Inconclusive results are not listed. Where a call stands in place of a potency, no number is given. Activity calls are given as the source filed them. Calls come from the whole dose curve; as a rule, active = well fitted inhibition curve with a large enough effect; inconclusive = small, poorly fitted or top-dose-only effect; inactive = flat fitted curve, though single readings scatter.

Target: Calcium and integrin-binding protein 1 (Homo sapiens) (UniProt Q99828)
Test: Primary qHTS for Identification of Calcium Integrin Binding Protein 1 (CIB1) Competitor (AID 1508620);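 note: GST tagged CIB1 binding a fluorescein labelled alphaIIb integrin peptide tracer; top concentration of the series differs between compounds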
Conditions: CIB1-GST / FITC-alphaIIb peptide fluorescence polarization; series mostly up to 114 µM
Procedure, shortened: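 Fluorescence polarization competition: CIB1-GST (1 uM final) preincubated with compound 15 min at room temperature, then FITC-labeled alphaIIb peptide (100 nM final) added for another 15 min. Polarization read at Ex 480/Em 540.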

Calcium and integrin-binding protein 1 (Homo sapiens), sequence (Q99828 whole entry, looked up): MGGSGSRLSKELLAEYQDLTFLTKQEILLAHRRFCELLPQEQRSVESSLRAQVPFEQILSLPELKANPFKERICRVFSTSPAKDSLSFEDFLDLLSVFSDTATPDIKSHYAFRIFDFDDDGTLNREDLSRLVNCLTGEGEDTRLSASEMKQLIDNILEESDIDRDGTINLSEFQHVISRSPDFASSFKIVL

SMILES	Potency
CCNc1cccc(S(=O)(=O)N2CCCN(S(=O)(=O)c3ccc4c(c3)OCCO4)CC2)c1	inactive
COc1ccc(-c2csc(N3CCC(C(N)=O)CC3)n2)cc1	inactive
O=C(CNC(=O)c1ccncc1)OC(C(=O)Nc1cc(C(F)(F)F)ccc1Cl)c1ccccc1 (stereo not given)	inactive
COc1ccc(C2Nc3ccccc3C(=O)N2Cc2ccccc2)cc1COc1ccc(Cl)cc1 (stereo not given)	inactive
Cc1ccc(-c2ccc(=O)n(CC(=O)N(C)CCN(C)C)n2)cc1	inactive
O=C(CSc1ccccc1)Nc1nnc(COc2ccc(Cl)cc2)s1	inactive
O=S(=O)(c1ccccc1)N1CCN(c2nc(C3CC3)nc3ccccc23)CC1	inactive
COc1ccc(CN(Cc2ccccc2)C(=O)c2ccc(OC)cc2O)cc1	inactive
C#Cc1nc(Nc2cccc(Cl)c2)nc(NC2CCCC2)n1	inactive
COc1ccc(N2C[C@]34C=C[C@H](O3)C(C(=O)O)C4C2=O)cc1 (stereo not given in full)	inactive
Cc1ccc(NC(=O)CN2C(=O)N/C(=C\c3cccn3-c3cccc(-c4nn[nH]n4)c3)C2=O)cc1	inactive
N#Cc1ccc(-c2ccc(CNc3ccc(N4CCCCC4)cc3)o2)cc1	inactive
c1cncc(CNc2ncnc3ccc(-c4ccc5c(c4)OCCO5)cc23)c1	inactive
CN1CCOc2ccc(S(=O)(=O)N3CCN(S(=O)(=O)c4c(F)cccc4F)CC3)cc21	inactive
Cc1sc(NC(=O)Cc2ccc3c(c2)OCO3)nc1-c1ccc2c(c1)CCN2C	inactive
O=S1(=O)N=C(Oc2ccc(C(F)(F)F)cc2)c2ccccc21	inactive
Cc1noc(C)c1-c1ccc2ncnc(NCc3ccccc3F)c2c1	inactive
COc1ccccc1C(=O)NCCc1nc2ccccc2n1CCOc1ccc(C)cc1	inactive
O=C(Nc1nnc(-c2ccncc2)s1)Nc1cc(C(F)(F)F)ccc1F	inactive
N#Cc1nc(-c2cccc3ccccc23)oc1NC1CNC1	inactive

SMILES	Potency
COc1ccc(C2Nc3ccccc3C(=O)N2Cc2ccccc2)cc1COc1ccccc1OC (stereo not given)	inactive
COc1cc(OC)cc(-c2csc(N3CCC(C(N)=O)CC3)n2)c1	inactive
CC(=O)NC(c1ccco1)c1cc(Cl)c2ccc(Cl)nc2c1O (stereo not given)	inactive
COc1ccc(C2Nc3ccccc3C(=O)N2Cc2ccccc2)cc1COc1c(C)cc(NC(C)=O)cc1C (stereo not given)	inactive
O=S(=O)(Nc1cc(O)cc2cccnc12)c1ccc(Br)s1	inactive
Cc1cc(C)nc(NC(=S)N2CCN(c3cccc(OC(F)F)c3)CC2)c1	inactive
CC(C)(C)OC(=O)Cc1nnc(C(C(=O)OCc2ccccc2)c2ccccc2)s1 (stereo not given)	inactive
O=S1(=O)N=C(Oc2ccccc2F)c2ccccc21	inactive
CC(C)(C)OC(=O)N1CCN(c2cnc(NCc3ccc(-c4ccc(C#N)cc4)o3)nc2)CC1	inactive
Cc1cc(C)n2ncc(C(=O)NCC(C)C)c2n1	inactive
NC(=O)C1CCN(c2nc(-c3cccs3)cs2)CC1	inactive
Cc1cccc(-c2ccc3ncnc(NCc4cccc(F)c4)c3c2)c1	inactive
Cc1ccc2nc3sc(C(=O)N4CCCCC4)cc3cc2c1	inactive
N#Cc1cccc(-c2ccc(NC(=O)c3cccs3)cn2)c1	inactive
O=C(c1ccco1)N1CCN(c2nc(-c3ccc(Br)cc3)cs2)CC1	inactive
CC(C)CC(OC(=O)CNC(=O)c1ccccc1)C(=O)Nc1cc(C(F)(F)F)ccc1Cl (stereo not given)	inactive
Cc1ccc2nc3sc(C(=O)NC4CCCC4)cc3cc2c1	inactive
O=C(Nc1cncc(NC(=O)c2cccs2)c1)c1cccs1	inactive
CCCCN1C(=O)c2ccccc2C1=O	inactive
COc1ccccc1-c1nnc2n1N=C(c1c(OC)cccc1OC)CS2	inactive
